# An excerpt weighted towards active compounds, which were near 2.4% of everything screened.
# D2 ag-1 – HTS Assay for Allosteric Agonists of the Human D2 Dopamine Receptor: Primary Screen for Agonists | D(2) dopamine receptor (Homo sapiens), P14416 | HEK293 T-REx D2 cells, calcium flux agonist mode | activation, % at 2 µM | 0.53% of 340,000 active | AID 485358, 2010;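 active = activation over 3 SD above normal in the single-dose calcium agonist read, cut at about 30% in these data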
# Target sequence (P14416 whole entry, looked up): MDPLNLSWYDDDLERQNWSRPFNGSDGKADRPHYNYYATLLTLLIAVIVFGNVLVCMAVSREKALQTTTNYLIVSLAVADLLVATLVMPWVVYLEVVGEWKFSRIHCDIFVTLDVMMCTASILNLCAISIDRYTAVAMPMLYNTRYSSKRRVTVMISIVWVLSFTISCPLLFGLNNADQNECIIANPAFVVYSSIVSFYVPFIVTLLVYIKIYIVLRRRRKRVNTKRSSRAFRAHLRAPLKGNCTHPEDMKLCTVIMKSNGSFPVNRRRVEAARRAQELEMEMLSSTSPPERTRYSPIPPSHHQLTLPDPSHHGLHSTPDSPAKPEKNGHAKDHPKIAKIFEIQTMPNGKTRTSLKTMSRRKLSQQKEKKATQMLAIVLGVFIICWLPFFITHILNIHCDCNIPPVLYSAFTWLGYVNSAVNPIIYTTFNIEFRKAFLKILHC
#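 Calcium-flux readout, 1 cycle/sec over 180 s following compound pin transfer, in inducible HEK293 Trex D2 cells (force-coupled); dopamine controls included. Positive calcium responses during this window marked compounds as potential agonists.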
# D2 PAM-1 – Beta-Arrestin HTS for Positive Allosteric Modulators of the Human D2 Dopamine Receptor: Potentiators; D(2) dopamine receptor (Homo sapiens), P14416; 0.23% of 360,000 active; potentiation, % (no concentration beside the values); DiscoveRx D2 beta-arrestin cells, luminescence, 90 min; 100% = 57 uM dopamine signal; in the data active = potentiation above about 50%; inconclusive = mostly about 30% to 49%
#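 PathHunter beta-arrestin assay in DiscoveRx D2 cells. Compounds were added with an EC20 of dopamine (50 nM final) for 90 min at 37 deg C. Luminescence was read 1 h after detection reagent, with 57 uM dopamine as the EC100 control.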
# D2 antagonist – HTS Assay for Allosteric Antagonists of the Human D2 Dopamine Receptor: Primary Screen for Antagonists; D(2) dopamine receptor (Homo sapiens), P14416; HEK293 TREx D2 cells, calcium flux, dopamine EC80; inhibition, % at 10 µM; 2% of 340,000 active; AID 485344, 2010; in the data active = inhibition above about 30%; inactive = below that, where a call was filed
#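 Compounds are added to dye-loaded, induced HEK293 T-REx cells coupled to calcium release via D2; after a 3 min kinetic read an EC80 dopamine stimulus is given and fluorescence is recorded for 3 more min.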
# D2 PAM-2 – HTS Assay for Positive Allosteric Modulators of the Human D2 Dopamine Receptor: Primary Screen for Potentiators. D(2) dopamine receptor (Homo sapiens), P14416. potentiation, % at 10 µM. 0.34% of 340,000 active. HEK293 T-REx D2, calcium flux, EC20 dopamine potentiation. AID 485347, 2010;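 active = potentiation over 3 SD above the plate norm, cut at about 30% in these data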
#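 Potentiation of an EC20 dopamine calcium response measured kinetically over 180 s, after a preceding 180 s compound-only read flagging agonists. Cells: inducible Hek293 Trex D2 line, 4000/well, cultured overnight at 30 C before dye loading.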
# D2 ag-2 – Beta-Arrestin HTS for Positive Allosteric Modulators of the Human D2 Dopamine Receptor: Agonists; activation, % (no concentration beside the values); 0.084% of 360,000 active; D(2) dopamine receptor (Homo sapiens), P14416; DiscoveRx PathHunter D2 beta-arrestin, luminescence, 90 min; 100% = 57 uM dopamine signal; in the data active = activation above about 40%; inconclusive = between about 15% and that limit
#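 Agonist mode: compounds alone added to overnight-plated D2 PathHunter cells for 90 min at 37 C, with 57 uM final dopamine (EC100) defining full response. Beta-arrestin recruitment detected by chemiluminescent reagent, read after 1 h at ambient temperature.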
# Numbers stand for hits; - = inactive; ? = inconclusive; . = not tested or not shown.
SMILES,D2 ag-1,D2 PAM-1,D2 antagonist,D2 PAM-2,D2 ag-2
COc1ccc(C(=O)O/N=C(\N)Cc2ccc([N+](=O)[O-])cc2)c(OC)c1,-,?,-,-,42
Cc1cc(C)cc(-n2c(C)nc3cc(C(=O)NCc4ccc(F)cc4)ccc32)c1,-,.,.,-,.
Cc1coc2c1c(C)cc1oc(=O)c(CC(=O)NCCCCCC(=O)O)c(C)c12,-,-,-,46,-
O=c1[nH]c2ccccc2n1CCCN1CCCCC1,-,-,-,-,-
C=CCn1c(SCC(=O)N2c3ccccc3Sc3ccccc32)nnc1-c1ccco1,-,-,-,-,-
Cc1cc(Br)ccc1OCCn1ccnc1,-,-,-,-,70
CCc1nnc(NC(=O)CSc2nnc(CNc3ccc(Cl)cc3)o2)s1,-,-,50,-,-
CCN(CC)S(=O)(=O)c1cc(NC(=O)C(C)N2CCN(c3ccccn3)CC2)ccc1C (stereo not drawn),35.5,-,-,-,-
N#Cc1ccccc1CSc1nnc(-c2ccc(Br)cc2)o1,.,.,.,-,.
COc1ccccc1N1CCN(Cc2cnc3ccc(Cl)cn23)CC1,-,-,55,-,-
Cc1cccc(-c2nc3c(cnn3-c3ccccc3)c(=O)n2-c2ccc(Cl)cc2)c1,-,.,.,.,.
COc1ccc(NC(=O)C(NS(=O)(=O)c2cccc3nsnc23)C(C)C)cc1OC (stereo not drawn),-,.,.,-,.
Cc1cccc(OCC(=O)Nc2c(C(=O)N3CCN(c4ccccc4F)CC3)oc3ccccc23)c1,.,.,.,-,.
O=C(CC1COc2ccccc2O1)NCc1ccccc1 (stereo not drawn),-,-,-,-,-
COc1ccc(-c2cc(C(F)(F)F)n3nc(-c4ccc(Cl)cc4)cc3n2)cc1OC,-,.,.,-,.
COC(=O)CC(NS(=O)(=O)c1cccs1)c1ccc2c(c1)OCO2 (stereo not drawn),-,-,-,-,-
CN(CCc1ccccc1)C(=O)c1cccc(NC(=O)Cc2cccc(NC(=O)C3CCCN(C(=O)c4ccccc4)C3)c2)c1 (stereo not drawn),.,-,.,.,-
Cc1cccc(OCC(=O)Nc2ccc3nc(C)sc3c2)c1,-,-,-,33.6,-
CCc1ccccc1Nc1nc2ccccc2c2nncn12,-,.,.,-,.
COc1cc(CN2CCN(C(c3ccccc3)c3ccccc3)CC2)cc(OC)c1OC,-,-,-,-,-
CN(Cc1ccccc1)C(=O)CSc1nc2ccccc2n1Cc1ccccc1F,.,.,.,-,.
Cc1c(C(=O)N(C)C)sc2c1c(=O)n(-c1ccc(Cl)c(Cl)c1)c(=O)n2CC(=O)Nc1ccc(Br)cc1F,-,.,.,.,.
CCOC(=O)c1ccc(N2C(=O)c3[nH]nc(-c4ccc(C)cc4)c3C2c2cccs2)cc1 (stereo not drawn),-,.,.,-,.
COC(=O)c1c(SC)nc2ccccc2c1OCc1ccc(Cl)cc1,-,.,.,-,.
COc1ccc(OC)c(CN2CCN(CCCc3ccccc3)C(CCO)C2)c1 (stereo not drawn),-,-,69,-,-
SMILES,D2 ag-1,D2 PAM-1,D2 antagonist,D2 PAM-2,D2 ag-2
O=C(Cn1c(SCC(=O)Nc2ccc(F)cc2)nc2ccccc21)NCc1ccccc1Cl,-,.,.,-,.
COc1ccc(C)cc1NC(=O)NCc1ccc(F)cc1,-,-,52.8,-,-
CCOC(=O)c1c(C)[nH]c(C)c1S(=O)(=O)N1CCN(c2cccc(C(F)(F)F)c2)CC1,.,.,.,-,.
CC(=O)/C(C[N+]1(C)CCCCC1)=N\O,-,-,44.1,.,-
CCCCn1c(N)nc2ccccc21,-,-,31,-,-
CCOc1ccc(N2CC(O)(c3ccc(F)cc3)[N+]3=C2CCCC3)cc1 (stereo not drawn),-,-,30.4,-,-
COc1c2ccc(C(=O)NCc3cc(C(F)(F)F)cc(C(F)(F)F)c3)cc2nn1C,-,-,40.8,-,-
CCOC(=O)c1cc2sccc2n1CC(=O)N1CCc2ccccc21,-,-,-,34,-
O=C(Nc1cc(Cl)cc(Cl)c1)c1ccc(F)c(S(=O)(=O)NC2CCCC2)c1,.,.,.,-,.
O=C(CSc1c2c(nc3ccc(Cl)cc13)CCCC2)N1CCN(c2cccc(Cl)c2)CC1,-,.,.,-,.
O=C(NNC(=S)Nc1ccccc1Cl)c1ccccc1Br,-,-,53,-,-
CCOC(=O)C1CCCN(CC(O)COC(c2ccccc2)c2ccccc2)C1 (stereo not drawn),-,-,33.4,.,-
COc1ccc(CN2CCC(C(N)=O)CC2)cc1OCc1ccccc1,-,-,-,-,-
CCOc1ccc(C2CC(=O)Nc3nc(SCc4ccccc4C)[nH]c(=O)c32)cc1OC (stereo not drawn),-,.,.,-,.
CCc1c(C)sc2nc(C(C)C)nc(SCC(=O)N3CCc4ccccc4C3)c12,-,-,44,-,-
COc1ccc(NC(=O)CSc2nncn3c2cc2oc(C)cc23)cc1OC,-,.,.,-,.
COc1ccc(Cl)cc1S(=O)(=O)NC1CC(C)(C)NC(C)(C)C1,.,-,.,-,-
CCc1ccc(N=c2c([N+](=O)[O-])nn(-c3ccccc3)n2O)cc1,-,89.5,-,-,-
Cn1nnnc1Sc1ccc([N+](=O)[O-])cc1Cl,-,-,-,-,-
Cc1cc(C)c(NC(=O)CCCn2c(=O)oc3ccccc32)c(C)c1,-,-,33.1,-,-
O=C(Cn1ccc2cc(S(=O)(=O)N3CCCCCC3)ccc21)NCc1ccccc1Cl,-,.,.,-,.
COc1ccc(N(CC(=O)Nc2cccnc2)S(=O)(=O)c2ccccc2)cc1Cl,-,-,31,-,-
CCOc1ccccc1NC(=O)CN1C(=O)COc2ccc(S(=O)(=O)N3CCOCC3)cc21,-,-,36,-,-
COC(=O)c1c(-c2cccs2)csc1NC(=O)c1ccc(C(C)C)cc1,.,.,.,-,.
Cc1c(C(=O)N2CCN(S(=O)(=O)c3ccccc3)CC2)oc2ccccc12,-,-,34,-,-
COc1ccc(CNC(=O)CC(C)n2nc(C)cc2C)cc1 (stereo not drawn),-,.,.,-,.
CC(C)(C)c1cc(OC(=O)c2ccncc2)ccc1O,.,69,.,-,-
COc1cc(OC)cc(C(=O)NC(C(=O)Nc2ccc(N3CCOCC3)cc2)C(C)C)c1 (stereo not drawn),-,-,-,-,-
CCN(CC)CCNC(=O)c1cc([N+](=O)[O-])c(N(C)C)cc1OC,-,-,94.1,-,-
CC(=O)c1ccc2c(c1)Nc1ccccc1S2,-,51.9,-,-,?

# Assay outcomes (PubChem)
